From the supplement of paper PMC6089552
The whole screen tested about 3,200 compounds, of which about 300 (9.4%) showed activity. The entries come from a sample that favours actives as a whole.

Tested on: A673/TR/shEF
Assay: cell viability (LOESS-normalised, relative to median of negative controls) (log2 ratio); higher = more viable cells (less compound effect), active = hit call of the paper (over 3 MAD below the median)
Conditions: treatment time: 72 h
Summary of the method: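 For three days, A673/TR/shEF Ewing sarcoma cells in 384-well plates (1,500 per well) were treated with library compounds at two or more concentrations or with DMSO controls, after doxycycline had been added or withheld 24 h beforehand to induce EWS-FLI1 shRNA knockdown. Viability was read by CellTiter-Glo luminescence on an Envision reader. The data were LOESS-corrected per plate, divided by the median of negative controls and log2-transformed.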

[1] = 0.25 µM, library screen: screen1, EWS-FLI1 expression: high (no doxycycline)
[2] = 0.25 µM, library screen: screen1, EWS-FLI1 expression: low (doxycycline-induced shRNA knockdown)
[3] = 2.5 µM, library screen: screen1, EWS-FLI1 expression: high (no doxycycline)
[4] = 2.5 µM, library screen: screen1, EWS-FLI1 expression: low (doxycycline-induced shRNA knockdown)
[5] = 0.025 µM, library screen: screen1, EWS-FLI1 expression: high (no doxycycline)
[6] = 0.025 µM, library screen: screen1, EWS-FLI1 expression: low (doxycycline-induced shRNA knockdown)
[7] = 0.25 µM, library screen: screen2, EWS-FLI1 expression: high (no doxycycline)
[8] = 0.25 µM, library screen: screen2, EWS-FLI1 expression: low (doxycycline-induced shRNA knockdown)
[9] = 2.5 µM, library screen: screen2, EWS-FLI1 expression: high (no doxycycline)
[10] = 2.5 µM, library screen: screen2, EWS-FLI1 expression: low (doxycycline-induced shRNA knockdown)
[11] = 25 µM, library screen: screen1, EWS-FLI1 expression: high (no doxycycline)
[12] = 25 µM, library screen: screen1, EWS-FLI1 expression: low (doxycycline-induced shRNA knockdown)
[13] = 0.103 µM, library screen: screen3, EWS-FLI1 expression: high (no doxycycline)
[14] = 0.103 µM, library screen: screen3, EWS-FLI1 expression: low (doxycycline-induced shRNA knockdown)
[15] = 0.308 µM, library screen: screen3, EWS-FLI1 expression: high (no doxycycline)
[16] = 0.308 µM, library screen: screen3, EWS-FLI1 expression: low (doxycycline-induced shRNA knockdown)
[17] = 0.926 µM, library screen: screen3, EWS-FLI1 expression: high (no doxycycline)
[18] = 0.926 µM, library screen: screen3, EWS-FLI1 expression: low (doxycycline-induced shRNA knockdown)
[19] = 2.8 µM, library screen: screen3, EWS-FLI1 expression: high (no doxycycline)
[20] = 2.8 µM, library screen: screen3, EWS-FLI1 expression: low (doxycycline-induced shRNA knockdown)
[21] = 8.3 µM, library screen: screen3, EWS-FLI1 expression: high (no doxycycline)
[22] = 8.3 µM, library screen: screen3, EWS-FLI1 expression: low (doxycycline-induced shRNA knockdown)
[23] = 25 µM, library screen: screen3, EWS-FLI1 expression: high (no doxycycline)
[24] = 25 µM, library screen: screen3, EWS-FLI1 expression: low (doxycycline-induced shRNA knockdown)

Measured: cell viability (log2)

CC(=O)O[C@H]1C[C@@H](OC(C)=O)C(C)(C)C2C[C@@H](OC(C)=O)[C@@]3(C)C4=CC(=O)OC(=O)[C@]4(C)CCC3[C@]21C (stereo partly drawn)
inactive: [1] 0.0349 | [2] 0.118 | [3] 0.174 | [4] 0.189

CC1(C)C(=O)[C@@H]2C[C@@]3(O)C4=CC(=O)O[C@@H](c5ccoc5)[C@]4(C)CCC3C(C)(C2=O)[C@H]1CC(=O)O (stereo partly drawn)
inactive: [1] 0.0688 | [2] 0.13 | [3] 0.086 | [4] 0.0264

O=C(O)c1ccc(OC2CSC2)cc1
inactive: [1] -0.0489 | [2] 0.0317 | [3] 0.0805 | [4] 0.0727

O=C1Nc2ccc(I)cc2/C1=C/c1cc(Br)c(O)c(Br)c1
inactive: [5] 0.115 | [6] -0.011 | [1] 0.134 | [2] -0.0458 | [7] 0.275 | [8] 0.0983 | [3] 0.0489 | [4] 0.0445 | [9] 0.0633 | [10] 0.123 | [11] -0.0847 | [12] 0.107

CN(C)c1ccc(/C=C2\C(=O)Nc3ccccc32)cc1
active: [7] -1.84 | [8] -0.565 | [3] -0.163 | [9] -2.61 | [10] -0.918 | [11] -0.158
inactive: [5] 0.182 | [6] 0.00152 | [1] 0.171 | [2] 0.0583 | [4] 0.0499 | [12] 0.195

CC(C)N1C(=O)/C(=C/c2ccc(N(C)C)cc2)SC1=S
inactive: [1] 0.23 | [2] 0.276 | [3] 0.232 | [4] 0.349

O=C(O)CN(CC(=O)O)Cc1cc2c(cc1O)Oc1cc(O)c(CN(CC(=O)O)CC(=O)O)cc1C21OC(=O)c2ccccc21
inactive: [1] 0.133 | [2] 0.0463 | [3] 0.15 | [4] 0.0168

COc1ccc(NC(=O)/C(=C/c2cccnc2)NC(=O)c2cccs2)cc1
inactive: [1] 0.123 | [2] 0.163 | [3] 0.1 | [4] 0.101

Brc1ccc(CN2CCN(Cc3ccco3)CC2)cc1
inactive: [1] 0.0694 | [2] 0.0304 | [3] 0.0829 | [4] -0.00775

CC1=C(C(=O)OC2CCCC2)C(c2coc3ccc(Cl)cc3c2=O)C2=C(CCCC2=O)N1 (stereo not drawn)
inactive: [1] 0.123 | [2] 0.0763 | [3] 0.136 | [4] -0.0126

CC(C)c1c(O)ccc2c1CC[C@H]1C(C)(C)CCC[C@]21C
inactive: [1] 0.0946 | [2] 0.115 | [3] 0.166 | [4] 0.269

CCN(CC)C(=S)SSC(=S)N(CC)CC
inactive: [13] 0.0335 | [14] 0.117 | [7] 0.112 | [8] 0.121 | [15] -0.158 | [16] 0.0728
active: [1] -1.42 | [2] -0.538 | [17] -4.24 | [18] -2.11 | [3] -2.82 | [4] -1.78 | [9] -4.17 | [10] -0.213 | [19] -4.24 | [20] -4.26 | [21] -4.26 | [22] -4.27 | [23] -4.26 | [24] -4.25

Cc1cc(Cl)ccc1OCC(O)CN1CCN(C)CC1 (stereo not drawn)
inactive: [1] 0.0377 | [2] 0.029 | [3] 0.0948 | [4] 0.184

N[C@@H](C=O)[C@@H](O)[C@H](O)[C@H](O)CO
inactive: [1] 0.0986 | [2] 0.0199 | [3] 0.192 | [4] 0.145

CN(C)CCC=C1c2ccccc2C=Cc2ccccc21
inactive: [1] 0.131 | [2] 0.0615 | [7] 0.206 | [8] 0.141 | [3] 0.117 | [4] 0.104 | [9] 0.126 | [10] 0.0683

CN(C)CC/C=C1\c2ccccc2COc2ccccc21
inactive: [1] 0.126 | [2] 0.129 | [7] 0.0848 | [8] 0.0467 | [3] 0.131 | [4] 0.118 | [9] 0.142 | [10] 0.121

CN(C)CCC=C1c2ccccc2CCc2ccccc21
inactive: [1] 0.0816 | [2] 0.086 | [8] 0.138 | [3] 0.144 | [4] 0.0763 | [9] 0.0454 | [10] 0.0908
active: [7] -0.148

COc1c(C2COc3cc4c(cc3C2=O)CC(O)C(C)(C)O4)ccc2c1CCC(C)(C)O2 (stereo not drawn)
inactive: [1] 0.0719 | [2] 0.0278 | [3] 0.0883 | [4] 0.0229

CNC(=O)CN(CCN(CCN(CC(=O)[O-])CC(=O)NC)CC(=O)[O-])CC(=O)[O-].O.[Gd+3]
inactive: [13] 0.106 | [14] -0.0293 | [15] 0.00861 | [16] 0.114 | [17] 0.0946 | [18] 0.0839 | [19] 0.127 | [20] 0.127 | [21] 0.0841 | [22] 0.116 | [23] 0.0924 | [24] 0.134
